HCMV antiviral = inhibitors of human cytomegalovirus. activity change, negative = inhibition, % at 57.5 µM. HFF cells, HCMV-luciferase reporter, 72 h; stronger effect = lower value. 410,000 tested, 4.5% active. AID 1259415; in the data active = activity change below about -60%; inconclusive = no clear call, values can overlap the other calls; inactive = above about -39%; also: % is scaled to controls: 0 for no effect and ±100 for the full control effect
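Two compound doses tested in HFFs infected with HCMV-luciferase, MOI 1 PFU/cell, 72 h at 37C. Lysate luminescence read with OneGlo; data normalized against buffer-only and 10uM Salinomycin inhibitor controls.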
Marburg entry inh = inhibitors of Marburg virus binding or cell entry. Marburg virus pseudotyped entry inhibition, cell reporter. Potency, µM (series often up to 37.8 µM), inactives show top-dose activity change, negative = inhibition, hits mostly inhibitors. 300,000 tested, 1.8% active. AID 540276; calls by dose curve; tested in HEK293 cells; also: potency is read from the fitted curve at half-maximal effect; % is scaled to controls: 0 for no effect and ±100 for the full control effect
HCV inhibitor = blocks hepatitis C virus; Huh7.5.1 HCVcc-Cre infection, luciferase reporter, 44 h; 340,000 tested, 3.4% active; Potency, µM (series often up to 41.8 µM), for inactives: at the highest dose activity change, negative = inhibition, hits mostly inhibitors; AID 651820; active = well fitted inhibition curve with a large enough effect; inconclusive = small, poorly fitted or top-dose-only effect, or another doubt; inactive = no such curve, though single readings can be large or run the other way; also: potency is read from the fitted curve at half-maximal effect; % is scaled to controls: 0 for no effect and ±100 for the full control effect
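Compounds are dispensed onto cells plated 4 h earlier at 1,000 per well, with HCVcc-Cre virus (about 0.5 moi) added next. Following 44 h of culture, luminescent signal is measured for 15 sec after 15 min with substrate at room temperature.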
SARS PLP yeast = SARS-CoV PLP inhibition in yeast; S. cerevisiae expressing SARS-CoV PLpro, growth rescue; Potency, µM (titrated, usually from 32.9 µM), for the others: top-dose activity, positive = growth rescue, hits mostly activators; 330,000 tested, 0.19% active; AID 485353; calls by dose curve; also: potency is read from the fitted curve at half-maximal effect; 0% is about no effect; nearly all actives have a fitted effect of over 55% in size
FMDV antiviral = foot and mouth disease virus antiviral activity; FMDV antiviral cell-based qHTS; Potency, µM (highest dose often 57.9 µM), for inactives: top-dose activity change, negative = inhibition, actives largely listed as inhibitors; 410,000 tested, 1.2% active; calls by dose curve; tested in HEK293T cells; also: read-out not given here; potency is read from the fitted curve at half-maximal effect; % is scaled to controls: 0 for no effect and ±100 for the full control effect; nearly all actives have a fitted effect of over 45% in size
Lassa entry inh = blocks Lassa virus binding to or entry into cells | Lassa virus pseudotype entry inhibition, cell reporter | Potency, µM (top dose mostly 37.9 µM), for the others: top-dose activity change, negative = inhibition, most hits filed as inhibitors | 300,000 tested, 1.2% active | AID 540256; calls by dose curve; tested in HEK293 cells; also: potency is read from the fitted curve at half-maximal effect; % is scaled to controls: 0 for no effect and ±100 for the full control effect; nearly all actives have a fitted effect of over 50% in size
The depositor's hits bear a star; ? = inconclusive; . = no result shown; [ ] = another dose, or the depositor's remark. The list is not random: actives were taken first. Their share in the collection is about 8%.

SMILES | HCMV antiviral | Marburg entry inh | HCV inhibitor | SARS PLP yeast | FMDV antiviral | Lassa entry inh
Cn1cc(C(=O)c2ccc(Cl)cc2Cl)cc1C(=O)N/N=C(\N)COc1ccccc1 | -24 | ? | -23% | 4% | -27% | ?
Cc1cccc(-n2c(/C=C/c3ccccn3)nc3ccccc3c2=O)c1 | -101* | . | ? | 1% | ? | .
O=C(NCC1(N2CCOCC2)CCCC1)c1cnn(-c2nccc(-c3ccco3)n2)c1C1CC1 | . | . | . | . | -21% | .
COC(=O)CC1c2ccccc2C=C(C=Cc2ccc3c(c2)OCO3)N1C(=O)OC (stereo unspecified) | . | -18%[14.2 µM] | . | . | . | ?
COc1cc(CNc2ccc3[nH]c(=O)[nH]c3c2)ccc1OCC(=O)NC(C)(C)C | -16 | -20% | 11% | -9% | -5% | ?
c1ccc(-c2cnnc3ccccc23)cc1 | -3 | . | 11µM* | 2% | -26% | .
COc1ccc(NC(=O)c2ccc3[nH]c(C)c(C)c3c2)cc1 | ? | . | -28% | -3% | 46% | .
Cc1noc(C)c1S(=O)(=O)N1CCc2nc(COc3ccccc3)c3c(c2C1)CO[C@@H](C)C3 | . | 18%[14.2 µM] | . | . | . | .
COc1ccc(-c2nc(CSCC(=O)NCc3ccc4c(c3)OCO4)c(C)o2)cc1OC | -7 | ? | ? | ? | -25% | -4%
CN1/C(=C/c2cccc[n+]2C)Sc2ccccc21 | -97* | . | ? | -2% | ? | .
COc1ccc(CN(C(=O)CSc2nnc(-c3ccc(F)cc3)o2)c2ccc(F)cc2)cc1 | -18 | 6% | ? | -6% | -8% | ?
COc1cc(/C=C2\CC/C(=C\c3cc(OC)c(O)c(OC)c3)C2=O)cc(OC)c1O | -98* | ? | ? | 4% | 22µM* | -23%
CN(C)C(=S)Nc1nc2ccccc2s1 | -4 | . | 14µM* | -3% | 34% | .
C=CC[C@H](CC(=O)N[C@H](CO)Cc1ccccc1)C(=O)N[C@@H](COC(=O)[C@@H](CC=C)CC(=O)OC(C)(C)C)Cc1c[nH]c2ccccc12 | 34 | . | ? | 4% | ? | .
COc1ccccc1C(=O)NC(=S)Nc1ccc(N2CCN(C(=O)c3ccco3)CC2)cc1 | 13 | . | 32µM* | 0% | ? | .
CN(Cc1ccc(OC(F)F)cc1)C(=O)c1ccccc1Sc1ccccc1C#N | -69* | ? | ? | . | -17% | ?
COc1cccc(/C=C/C(=O)OCC(=O)c2ccc3c(c2)NC(=O)CO3)c1OC | 8 | -16%[46.1 µM] | -9% | -3% | ? | -8%[46.1 µM]
Oc1ccccc1C=NC(N=Cc1ccccc1O)c1ccccc1O (stereo unspecified) | 6 | . | . | . | . | .
CC(C)c1nccn1CCC(=O)O | 19 | 15% | ? | -7% | 18% | 2%
Cc1cc(NC(=O)CSc2nnc(-c3ccccc3C)n2C)no1 | 19 | 16% | 0% | 0% | -4% | 8%
CC(C)Nc1nc(-c2ccccn2)nc(-c2ccccc2)c1C#N | -67* | 1%[46.1 µM] | 8% | 3% | -15% | -5%[46.1 µM]
CCOC(=O)N1CCN(C(=O)c2ccc3c(c2)NC(=O)/C(=C\c2ccc(OC)c(OC)c2)S3)CC1 | ? | . | 10% | 2% | -28% | .
Cc1ccc(-c2noc(CCC(=O)NCCN3CCOCC3)n2)cc1 | -10 | ? | 16% | 1% | -14% | 3%
O=C1CSc2ccc(S(=O)(=O)NCc3ccccc3Cl)cc2N1 | -60* | . | -15% | 29% | 77% | .
O=S(=O)(O)c1cc(O)c(N=Nc2ccc(O)cc2O)c2ccccc12 | ? | -1%[46.1 µM] | -4% | . | 28µM* | -1%[46.1 µM]
SMILES | HCMV antiviral | Marburg entry inh | HCV inhibitor | SARS PLP yeast | FMDV antiviral | Lassa entry inh
CCN1CCN(c2ccc(S(=O)(=O)N3CCCCC3)cc2NC(=O)/C=C/c2ccc(Cl)cc2)CC1 | 4 | ? | 32µM* | . | -19% | 18µM*
C#Cc1ccc([C@H]2C=C(C(=O)N3CCN(Cc4ccccc4)CC3)O[C@@H](OCc3ccc(CO)cc3)C2)cc1 | -76* | . | ? | -1% | -28% | .
Cc1ccc(CN2CCC(c3nc4ccc(Cl)cc4[nH]3)CC2)cc1 | -20 | 4.1µM* | 11µM* | 1% | . | ?
COc1ccc(CCNC(=O)c2cc3c(=O)n4cccc(C)c4nc3n(Cc3ccco3)c2=N)cc1OC | -28 | ? | 11µM* | 15% | ? | 6%
COc1ccc(/C=C2/Sc3ccc(C(=O)N4CCOCC4)cc3NC2=O)cc1OC | -69* | . | -5% | -1% | 2% | .
O=C(NC(=S)NC(c1ccccc1)c1ccncc1)c1ccccc1 (stereo unspecified) | -10 | 6.5µM* | ? | -26% | ? | ?
COc1ccc2cc(Br)ccc2c1CC(=O)NC1CC(C)(C)NC(C)(C)C1 | 48 | 18µM* | 11µM* | 10% | 0% | ?
O=C(CCn1cnc2onc(-c3ccc(F)cc3)c2c1=O)N1CCN(c2ccccc2F)CC1 | -1 | . | . | . | -6% | 9%[46.1 µM]
CSCCC(N)C(=O)NC(CC(C)C)C(=O)NC(Cc1ccccc1)C(=O)O (stereo unspecified) | . | . | . | . | 0% | .
Nc1c(N(CCO)C(=O)COc2ccc(Cl)cc2)c(=O)[nH]c(=O)n1Cc1ccccc1 | ? | 0% | 2% | -2% | -15% | ?
CCOC(=O)C(Nc1ccccc1NC(=O)OC(C)(C)C)C(=O)Nc1c(C)cccc1C (stereo unspecified) | -8 | . | . | . | . | .
Cc1nc2cnc(Oc3cccc(Cl)c3)nc2n(CCC#N)c1=O | . | . | . | . | -14% | .
N#CCC(=O)Nc1sc2c(c1C(N)=O)CCCC2 | -62* | . | -4% | 11% | -6% | .
COC(=O)Cn1cc(/C=N/NC(=O)COc2cccc3cccnc23)c2ccccc21 | -70* | -2% | 2% | 20% | -14% | 1%
O=C(Nc1ccc2c(c1)oc1ccc(S(=O)(=O)N3CCCC3)cc12)C1CC1 | ? | -25% | ? | 1% | . | 12µM*
Cc1ccccc1-c1noc(CCC(=O)NCc2ccco2)n1 | -5 | 18% | -2% | -3% | 11% | ?
Cn1cnc([N+](=O)[O-])c1Sc1ncnc2nc[nH]c12 | 0 | 18µM* | 17% | 1% | ? | ?
Cc1ccc(C)c(NC(=S)NCCc2c[nH]c3ccccc23)c1 | -78* | ? | ? | -1% | 2% | ?
CC(=O)NCCNc1nc(-c2cccc(C#N)c2)nc2ccccc12 | . | . | . | . | -4% | .
COc1ccc(OC)c([C@H]2/C(=C(\O)c3ccccc3)C(=O)C(=O)N2Cc2ccco2)c1 | . | 10%[46.1 µM] | . | . | . | .

Screening results as filed in PubChem.
